# High-throughput results: PubChem BioAssay, several laboratories
# ERa SRC1 inh – blocks coactivator binding to human estrogen receptor alpha. 86,000 tested, 1.7% active. P03372. inhibition, % at 25.6 µM. AID 629. TR-FRET ER-alpha LBD / SRC-1 peptide, estradiol-bound; in the data active means inhibition above about 50%;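 further: 0% = receptor plus peptide control and 100% = peptide only without receptor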
# ERa SRC1 pot – enhances coactivator binding to human estrogen receptor alpha | 86,000 tested, 1.3% active | TR-FRET ERalpha-LBD/SRC-Cy5 coactivator binding, 2 h; 100 = basal binding, no effect | P03372 | coactivator binding (% of control), % at 25.6 µM; in the data active means activity above about 200%;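 further: binding measured in presence of low estradiol as agonist stimulus; 0% = peptide alone without receptor and 100% = receptor with peptide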
# MRP-1 activ – activators of MRP-1. viability increase, % at 10 µM. 140,000 tested, 0.61% active. H69AR cells + doxorubicin, viability rescue, CellTiter-Glo. AID 799;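 active means viability gain under doxorubicin at or above a set limit, the compound median plus 3 SD, cut at about 4.7% in these data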;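 further: MRP-1 overexpressing cells given doxorubicin 25 µM after compound pretreatment; 18-22 h compound pretreatment then 72 h with doxorubicin before readout; 0% = doxorubicin-only wells and 100% = vehicle-treated cells without doxorubicin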
# ERb SRC1 inh – blocks coactivator binding to human estrogen receptor beta | 86,000 tested, 1.3% active | AID 633 | TR-FRET ER-beta LBD / SRC1-Cy5 peptide binding; receptor agonist-loaded with 1 µM estradiol | inhibition, % at 25.6 µM | Q92731;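 active means compounds whose percent inhibition of the receptor-coactivator binding signal exceeds about 50% in the single-dose screen, limit read from the data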;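 further: 0% = receptor plus peptide wells without compound and 100% = peptide-only wells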
# Smad3 FoxH1 inh – blocks human Smad3 binding to FoxH1 peptide | P84022 | TR-FRET Smad3/Dy647-FoxH1 peptide binding, europium anti-His | inhibition, % at 25 µM | 88,000 tested, 0.29% active | AID 630;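 active means compounds that reduce the energy-transfer binding signal between the protein and its labelled peptide by more than half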;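 further: 0% = Smad3 plus labelled peptide maximal FRET and 100% = peptide-only background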
# Target sequence (P84022 whole entry, looked up): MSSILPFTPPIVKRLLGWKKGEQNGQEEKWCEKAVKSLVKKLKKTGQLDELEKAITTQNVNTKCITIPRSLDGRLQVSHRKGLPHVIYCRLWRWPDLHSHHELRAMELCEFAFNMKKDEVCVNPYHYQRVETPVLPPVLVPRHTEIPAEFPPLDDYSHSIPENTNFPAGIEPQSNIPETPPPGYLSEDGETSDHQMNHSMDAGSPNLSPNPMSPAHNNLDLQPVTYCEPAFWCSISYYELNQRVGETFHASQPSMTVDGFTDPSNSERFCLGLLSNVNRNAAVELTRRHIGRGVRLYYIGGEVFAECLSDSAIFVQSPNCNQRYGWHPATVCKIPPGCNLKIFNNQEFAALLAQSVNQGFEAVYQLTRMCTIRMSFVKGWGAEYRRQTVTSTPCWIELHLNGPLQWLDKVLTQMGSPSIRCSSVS
# MRP reversal – reverses drug resistance mediated by MRP; H69AR cells + 2 uM doxorubicin, CellTiter-Glo, 72 h; 85,000 tested, 0.04% active; differential viability (reversal), % at 10 µM;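 active means viability drop by adding the cancer drug above about 55%, with treated viability meeting a 40% cutoff, limit read from the data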;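 further: viability without doxorubicin minus viability with 2 µM doxorubicin for each compound; larger differential means the compound sensitizes cells more to doxorubicin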
# The depositor's hits bear a star; i = inactive; · = no result shown; + = active, no number; [ ] = remark or other dose. Hits are enriched below; roughly 2.9% of the tested compounds scored in any of these assays.
SMILES,ERa SRC1 inh,ERa SRC1 pot,MRP-1 activ,ERb SRC1 inh,Smad3 FoxH1 inh,MRP reversal
COC(=O)[C@H]1[C@@H]2C[C@H]3c4[nH]c5ccccc5c4CCN3C[C@H]2CC[C@@H]1OS(=O)(=O)O,·,·,·,·,19.7,·
O=C(Nc1ccc2nn(-c3ccccc3)nc2c1)c1ccco1,15.1,141.7,0.5,4.7,5.9,17.0
Cn1c(=O)c2c(ncn2Cc2ccccc2)n(C)c1=O,5.3,88.4,-0.9,-1.5,-4.5,1.0
Oc1c(C(O)(c2ccccc2)c2ccc3ccccc3c2O)ccc2ccccc12,·,·,·,·,18.0,·
CC(C)Cn1c(=O)c(C(=O)Nc2ccncc2)c(O)c2ccccc21,51.4*[fluorescence artefact?],145.9,·,38.5,36.2,-2.7
CCc1ccccc1NC(=O)c1cc2ncc(Br)cn2n1,60.0*[fluorescence artefact?],80.7,-4.6,54.2*,12.6,10.9
O=C(N/N=C/c1sc2ccccc2c1O)c1ccccc1,·,·,-4.1,·,·,·
CCc1c(C)sc(NC(=O)CC#N)c1C#N,76.7*[fluorescence artefact?],40.2,-1.5,64.2*[fluorescence artefact?],1.4,-19.4
CN(C)S(=O)(=O)c1ccc2nc(NC(=O)c3cccs3)sc2c1,-5.8,108.9,-1.0,0.8,4.8,-24.7
C[n+]1cccc(/C=C/c2ccc3cccc(O)c3n2)c1,·,·,·,·,39.9,·
CCn1c(SC(C)C(=O)O)nc2sc3c(c2c1=O)CCC3 (centres undefined),93.2*[fluorescence artefact?],2.7,-2.0,92.5*[fluorescence artefact?],12.8,-11.4
O=C(O)/C=C(/CC(=O)O)C(=O)O,·,·,·,·,14.3,·
CCC(=O)c1ccc(N2CCOCC2)c(F)c1,-7.9,120.0,7.7*,19.6,2.3,-5.2
CCOC(=O)c1ccc(N2C(=O)c3n[nH]c(C)c3C2c2ccc(OC)c(OC)c2)cc1 (centres undefined),0.6,112.1,2.1,1.9,9.3,-16.4
CCCCOC(=O)Nc1ccc(C(N)=O)cc1,-5.5,100.2,-2.1,-5.8,-7.3,5.7
Cc1nn(Cc2ccc(Cl)cc2Cl)c(C)c1NC(=O)NC12CC3CC(CC(C3)C1)C2,·,·,-0.6,·,·,·
CC(CC(=O)O)(CC(=O)O)c1ccccc1,·,·,·,·,10.2,·
COc1c(C(=O)NCCSC(C)(C)C)ccc2ccccc12,·,·,-1.5,·,·,·
OC[C@@H]1O[C@H](N2CCN([C@@H]3O[C@H](CO)[C@@H](O)[C@H](O)[C@H]3O)CC2)[C@@H](O)[C@H](O)[C@H]1O,·,·,·,·,31.8,·
CC(C)(C)c1ccc(OCC(=O)O)c(Cl)c1,·,·,·,·,4.5,·
O=C(COC(=O)c1ccccc1)Nc1cc(Cl)ccc1Oc1ccccc1,·,·,3.2,·,·,·
COC(=O)c1ccc(COc2ccc3c4c(c(=O)oc3c2)CCC4)o1,36.9,239.9*[fluorescence artefact?],1.6,18.6,i,-2.9
CC(C)c1ccc(NC(=O)CSc2nc3c(c(=O)[nH]2)CCC3)cc1,100.2*[fluorescence artefact?],120.2,-1.9,4.9,2.6,-4.0
Cc1[nH]c2ccccc2c1-c1cc(-c2cc(-c3c(C)[nH]c4ccccc34)on2)no1,·,·,·,·,3.3,·
N#Cc1c2n(c3c(=O)n(Cc4ccccc4Cl)cnc13)CCCCC2,-2.4,115.5,-0.3,-4.7,-2.8,-10.8
SMILES,ERa SRC1 inh,ERa SRC1 pot,MRP-1 activ,ERb SRC1 inh,Smad3 FoxH1 inh,MRP reversal
O=C(CCCCCn1c(=S)[nH]c2ccccc2c1=O)NCc1ccc2c(c1)OCO2,·,·,-1.9,·,·,·
Cc1ccc(-c2cc(C(=O)Nc3ccccc3C)c3ccccc3n2)o1,78.0*[fluorescence artefact?],65.6,-2.2,56.2*[fluorescence artefact?],9.7,-14.3
Cc1ccc(N/N=C(\C#N)C(=N)N2CCOCC2)cc1,·,·,6.5*,·,·,·
COc1ccc(NC(=O)c2ccc3c(=O)n(Cc4ccco4)c(=S)[nH]c3c2)c(OC)c1,72.7*[fluorescence artefact?],110.0,-1.6,13.0,0.1,-27.8
COc1ccc(-n2nc(C(=O)NCc3ccco3)c3c4ccccc4n(C)c3c2=O)cc1,3.7,328.8*[fluorescence artefact?],-3.2,2.3,4.9,-6.0
CSc1nnc2c3cc(C)ccc3n(Cc3ccccc3)c2n1,68.1*[fluorescence artefact?],105.1,-1.9,54.3*[fluorescence artefact?],-22.9,-11.5
O=C(O)/C(=C\c1ccccc1)Cc1ccccc1,·,·,·,·,13.9,·
COc1ccc(-c2n[nH]c(C(F)(F)F)c2-c2cc3ccccc3o2)c(O)c1,1.2,239.2*,-3.7,6.2,5.1,-21.4
O=C(O)[C@@H]1[C@H]2C[C@H]([C@@H](Br)[C@H]2N2C(=O)CCC2=O)[C@@H]1C(=O)O,·,·,·,·,11.8,·
c1ccc(-n2ncc3c2ncn2nc(-c4ccco4)nc32)cc1,44.5,315.2*[fluorescence artefact?],-2.6,48.8,33.4,-7.8
COc1ccc(Cl)cc1NC(=O)c1ocnc1C,52.2*,54.6,-1.9,62.4*,2.5,5.1
COc1ccc(C(=O)Nc2cc(C(F)(F)F)ccc2Cl)cc1OC,·,·,-1.2,·,·,·
Cn1nnc(NC(=O)COc2ccc(C3CCCCC3)cc2)n1,14.9,96.4,5.3*,4.2,1.2,13.3
COc1ccc(-c2nn(C)c(=O)c3ccccc23)cc1NC(=O)COc1ccc(C)cc1,11.0,487.2*[fluorescence artefact?],0.8,16.4,-6.4,-7.9
CC1CCC(O)([C@](C)(C(=O)O)c2ccccc2)CC1 (some centres undefined),·,·,·,·,-10.9,·
Cc1cc(=O)[nH]c(SCC(=O)NCc2ccco2)n1,50.0,56.2,-1.4,65.7*,12.9,2.8
O=C(O)CCc1ccc(-c2ccccc2)[nH]1,·,·,·,·,1.4,·
COC(=O)N/N=C/c1ccc(-c2ccc(C)c(Cl)c2)o1,·,·,7.5*,·,·,·
COc1ccccc1CNC(=O)c1cnccn1,61.4*[fluorescence artefact?],94.2,-0.8,37.2,21.8,20.5
O=C(O)c1ccc(Cl)c2c1C1C=CCC1C(c1ccccn1)N2 (centres undefined),65.0*[fluorescence artefact?],15.4,-1.6,86.9*[fluorescence artefact?],12.9,10.6
CCCCn1cnc2c(SC)ncnc21,·,·,·,·,1.5,·
C[C@H](CN(C)C)C(=O)c1ccccc1C(=O)O,·,·,·,·,-6.0,·
O=S(=O)(Nc1ccc(S(=O)(=O)N2CCCCC2)cc1)c1cccs1,-5.0,105.1,-2.8,-7.8,7.0,2.2
COc1ccccc1OCCC(=O)OCC(=O)Nc1ncc(Cl)cc1Cl,53.7*[fluorescence artefact?],48.5,-0.6,39.6,20.7,2.5
CC(C)CC(=O)n1sc(NC(=O)c2ccccc2)nc1=O,·,·,6.5*,·,·,·
O=C(CCn1nc(-c2ccc(Cl)cc2)ccc1=O)NCCCN1CCCCCC1,74.3*[fluorescence artefact?],98.9,-3.7,31.4,1.6,15.5
O=C1Nc2ccccc2[C@]1(O)Cc1ccccn1,·,·,·,·,2.2,·
N=C(N)SCc1ccccc1Cl,·,·,8.6*,·,·,·
